Test results as given in ChEMBL document CHEMBL3988442, “University of Dundee, Small-Polar-MMV Screening Library” (2021).

Columns and labels:
[1] = target: T1, Aspartate--tRNA(Asp/Asn) ligase (Mycobacterium tuberculosis (strain ATCC 25618 / H37Rv)) (UniProt P9WFW3); test: Assay for Asp RNA synthetase-1 from Mycobacterium tuberculosis; type: functional; design: scale not given: direction of the effect not stated beside the values; conditions: 30 µM; note: in the data most compounds retested in dose-response had high values
T1 sequence (whole entry): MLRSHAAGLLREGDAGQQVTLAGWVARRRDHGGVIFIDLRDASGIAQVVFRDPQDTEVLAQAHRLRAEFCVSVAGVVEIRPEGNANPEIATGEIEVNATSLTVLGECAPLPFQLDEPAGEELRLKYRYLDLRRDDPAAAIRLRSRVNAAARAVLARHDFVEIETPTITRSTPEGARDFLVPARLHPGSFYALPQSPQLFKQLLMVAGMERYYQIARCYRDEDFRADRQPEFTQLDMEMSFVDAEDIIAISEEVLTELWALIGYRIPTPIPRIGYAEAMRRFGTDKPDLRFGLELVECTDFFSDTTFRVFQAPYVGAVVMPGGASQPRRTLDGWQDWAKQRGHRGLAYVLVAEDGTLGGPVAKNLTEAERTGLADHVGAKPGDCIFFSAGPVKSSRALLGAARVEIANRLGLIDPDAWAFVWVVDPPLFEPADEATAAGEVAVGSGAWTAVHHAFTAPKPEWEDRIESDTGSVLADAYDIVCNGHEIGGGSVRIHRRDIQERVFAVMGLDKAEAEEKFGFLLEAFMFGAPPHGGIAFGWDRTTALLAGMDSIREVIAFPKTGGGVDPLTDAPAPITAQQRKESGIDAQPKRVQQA

[2] = target: Shiga toxin 2 (Escherichia coli O157:H7) (UniProt P09385+P09386); test: E. coli 0.157:H7 Shiga Toxin SOP - stx2 screening assay; type: functional; design: scale not given: direction of the effect not stated beside the values; conditions: 30 µM

SMILES	Percent Effect [1] [%]	Percent Effect [2] [%]
Cn1cc(CN2CC[C@@H]3[C@@H](CCC(=O)N3CCc3c[nH]cn3)C2)cn1	-1.44	-37.6
CCNC(=O)c1nnn(Cc2ccccc2)c1OC	0.29	-14.9
Cc1ccc(OCCNC(=O)C(C)n2cncn2)cc1 (centres undefined)	4.54	4.25
CC(C)(O)CN1CCN(C(=O)c2sccc2C2CC2)CC1	0.16	10.1
Cc1ccc(N2CC3(CCN(C(=O)c4ccoc4)C3)C2)nn1	-1.37	-33.4
CS(=O)(=O)CCSc1cccc(C#N)c1	0.641	4.17
O=C1CN(Cc2nnc(-c3ccccc3Br)o2)CCN1	-4.51	-24.1
Cc1cc(C)n(CC2CCCN2C(=O)c2cnn(C)c2C2CC2)n1 (centres undefined)	1.84	1.91
Cc1nc(C2CCCN(C(=O)c3cccc(S(C)(=O)=O)c3)C2)no1 (centres undefined)	-2.72	-6.27
Cn1c(CC2CCS(=O)(=O)C2)nnc1SCCOc1cccc(Cl)c1 (centres undefined)	2.13	-13
Cc1cc(NC(=O)NCC(C)O)n(C)n1 (centres undefined)	-2.68	-5.14
COCC(=O)N1CCC2(CC1)COCCN2CCN(C)C	3.2	-1.86
c1cnn(CCNCc2nnc(C3CC3)o2)c1	-0.343	-28.3
CC(C)(C)c1nc(CN2CCCC(Cn3cncn3)C2)cs1 (centres undefined)	4.23	13.2
Cc1cc(CN2CCN(C(C)c3nc(C4CC4)no3)CC2)no1 (centres undefined)	3.89	-2.55
Cc1cccc(N2CCN(CCNC(=O)c3ccnn3C)CC2)c1	5.62	-28.1
COCCCC(=O)NS(=O)(=O)c1ccc2c(c1)OCCCO2	-1.35	23.1
Cc1ncsc1C(=O)NCCn1nc(C2CCNC2)c2cccnc21 (centres undefined)	-3.63	-7
COC(CNC(=O)N1CCC(n2cncn2)CC1)c1ccccc1 (centres undefined)	-3.54	7.26
CN(C)Cc1nn(C)c2c1CCN(S(=O)(=O)c1cccs1)C2	3.37	-17.1
O=C(NCC1CC1)[C@H]1CC[C@@H]2[C@@H](CCN2Cc2ccoc2)O1	-5.12	0.319
CC(=O)N1CCOCC2(CCN(Cc3ccc(C)s3)CC2)C1	0.408	-23.3
Cc1cccn2c(=O)cc(CN3CCCCC3Cn3cncn3)nc12 (centres undefined)	-0.0141	-18.4
c1cnc2c(c1)cc([C@H]1CCCO1)n2CCN1CCOCC1	7.52	12.7

SMILES	Percent Effect [1] [%]	Percent Effect [2] [%]
O=C(C1CCOC1)N1C[C@H]2CN(Cc3nccs3)C[C@H]2C1 (some centres undefined)	-1.88	1.98
Cc1cccnc1C(=O)N1CCCCC1c1[nH]ncc1S(C)(=O)=O (centres undefined)	5.01	6.84
CCC(=O)N1CCC2(CC1)COc1ccccc1S(=O)(=O)N(C)C2	-1.57	6.18
CC(C)=CCN1CCC(c2nccn2Cc2cscn2)CC1	-3.28	22.8
CC(=O)Nc1nc(C(=O)Nc2ccc(F)cc2)cs1	-0.259	-5.87
CC1CCN(S(=O)(=O)c2cccn(CC(=O)N3CCOCC3)c2=O)CC1	-4.3	-33
CCn1ncnc1C(C)NC(=O)C1CCN(C(=O)COC)CC1 (centres undefined)	6.73	11.1
CCn1cnnc1CNC(=O)N1CCC(C(=O)NC)CC1	-8.1	-16.1
CC(=O)N(Cc1ncc(C)o1)C1CCN(Cc2ccncc2Cl)C1 (centres undefined)	2.91	16
Cn1ccc(C(=O)N2CCCC(Cc3cccc4ncccc34)C2)n1 (centres undefined)	-2.07	-7.58
O=C1CC2(CCCCN2C(=O)c2ccsc2)CN1CC1CC1 (centres undefined)	-2.94	-8.01
O=C(C1CC=CC1)N1CCc2c(COCc3ccncc3)cncc2C1	-3.81	-51.1
Cc1noc(C)c1CN1CC2(CCN(C(=O)c3cscn3)CC2)CC1=O	6.36	-13.6
Cn1ccnc1CN1CCCN(C(=O)c2ccc3c(c2)COC3)CC1	0.393	24.9
Cc1ccc(C(=O)N2CCn3cc(CN(C)Cc4ccco4)nc3C2)o1	-0.889	-35.1
CCO[C@@H]1CO[C@@]2(CCCN(C(=O)c3ccc(OC)c(F)c3)C2)C1	2.11	-23.8
Cc1nc(C2CCCN(C(=O)c3ccco3)C2)no1 (centres undefined)	-1.47	-1.79
CNS(=O)(=O)Cc1ccc(CNc2cncc(-n3cccn3)n2)cc1	-0.637	-15.6
Cc1ccc(N2CCN(C(=O)COc3ccccc3)CC2)nn1	-1.15	-66.5
COc1c(C2CCCN2C(=O)c2c[nH]c3ncccc23)c(C)nn1C (centres undefined)	-1.25	-20.6
CCN1CC2(CCNCC2)COc2ccccc2S1(=O)=O	-1.28	-27.7
Cc1ccc(CNC(=O)N2CCCCC2CCNS(C)(=O)=O)cc1 (centres undefined)	1.04	6.21
CO[C@H]1CCN(S(=O)(=O)c2cn(C)cn2)[C@H]1Cc1cccnc1	-0.175	-10.2
